# Screens as filed in PubChem.
# A selection: hits, their analogues and other compounds. The true share with any hit is near 4.4%.
# SKKanGAS inh – SKKanGAS growth inhibition; 300,000 compounds, 1.3% hits; AID 1662; inhibition, % at 7.5 µM; S. pyogenes SKKanGAS, kanamycin growth, BacTiter-Glo, 6 h;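 active = mean replicate score, as percent of positive control median, at least 50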;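 also: strain carries kanamycin resistance gene driven by streptokinase promoter and grows in 40 µg/ml kanamycin; loss of luminescence reflects streptokinase promoter inhibition or plain growth inhibition; 0% = median of DMSO wells and 100% = positive control at its reference dose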
# PfHsp90 set2 – inhibits growth of yeast expressing Plasmodium falciparum Hsp90; 310,000 compounds, 0.32% hits; inhibition, % at 9.4 µM; AID 504621; S. cerevisiae expressing PfHsp90, BacTiter-Glo ATP, 48 h; yeast lacking PDR1 and PDR3 efflux regulators;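 active = every replicate shows inhibition above about 80%, whatever the replicate mean, limit read from the data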;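 also: 0% = DMSO neutral controls and 100% = 20 µM radicicol positive controls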
# TIM10 inh – growth inhibitors of TIM10 yeast strain | S. cerevisiae TIM10 strain growth, BacTiter-Glo luminescence, 24 h | AID 463195 | 330,000 compounds, 1.4% hits | inhibition, % at 10 µM;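 active = inhibition of 40% or more at the single tested concentration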;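 also: wild-type TIM10 isogenic control strain grown at permissive 25 °C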
# tim23-1 inh – tim23-1 yeast growth inhibition; S. cerevisiae tim23-1 growth, BacTiter-Glo luminescence, 24 h; inhibition, % at 20 µM; 330,000 compounds, 1.3% hits; AID 463212;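 active = growth inhibition of the mutant yeast at or above 50%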;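 also: temperature-sensitive mutant grown at 25 °C; plate controls were DMSO-treated mutant yeast for no effect and medium wells lacking yeast for full effect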
# tim10-1 inh – inhibits growth of tim10-1 mutant yeast. 330,000 compounds, 2.2% hits. S. cerevisiae tim10-1 ts strain growth, BacTiter-Glo, 24 h. inhibition, % at 20 µM;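 active = inhibition of at least 40%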;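 also: mutant grown at 25 °C; 0% = DMSO wells with yeast and 100% = wells holding no yeast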
# tim23-1 conf – confirmation of tim23-1 mutant yeast growth inhibitors. shares compounds with tim23-1 inh. S. cerevisiae tim23-1 growth, BacTiter-Glo luminescence, 24 h. inhibition, % at 20 µM. 4,400 compounds, 83% hits. AID 463218;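 active = inhibition above about 39% in either of two replicate wells at 20 µM, limit read from the data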;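 also: temperature-sensitive tim23-1 mutant grown at 25 °C; 0% = DMSO wells with yeast and 100% = medium wells without yeast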
# The depositor's hits bear a star; / = no result shown.
SMILES,SKKanGAS inh,PfHsp90 set2,TIM10 inh,tim23-1 inh,tim10-1 inh,tim23-1 conf
Cc1cc(=O)oc2cc(Oc3ccc([N+](=O)[O-])cc3[N+](=O)[O-])ccc12,-1.0,-23.6,30.2,54.9*,21.2,42.8*
C=CCn1c(SCc2cc(=O)n3ccsc3n2)nc2cc(Cl)ccc2c1=O,-0.6,42.0,28.9,55.4*,26.9,58.5*
CC(C)CCSc1nc(N2CCOCC2)c2c(c1C#N)CC(C)(C)OC2,-0.2,-16.5,0.0,60.2*,7.9,19.9
O=C(O)CNc1nc(-c2ccccc2)nc2ccccc12,22.8,-0.9,-10.6,-0.5,-21.5,/
COc1ccc(COn2c(=O)c(C)[n+]([O-])c3ccccc32)cc1OC,-2.3,15.0,4.9,89.3*,9.9,4.7
CC1=NOC(=O)/C1=C\c1ccc(-c2cccc(Cl)c2)o1,-11.7,-13.6,31.8,56.6*,15.9,68.8*
COc1ccc(C(=O)COC(=O)c2ccc3c(c2)OCO3)c(OC)c1,/,0.5,9.0,40.9,-11.9,/
CCN(CC(=O)Nc1c(F)cccc1F)C(=O)C1CCN(S(=O)(=O)c2ccccc2C(=O)OC)CC1,/,15.8,/,/,/,/
Cc1cnc(NC(=O)c2sc(Nc3ccccc3)nc2N)o1,11.0,8.0,36.3,53.4*,-1.6,55.0*
CCc1ccc(Nc2ccc3nonc3c2[N+](=O)[O-])cc1,-11.5,-5.2,22.5,16.2,19.4,/
C(=N\Nc1nc2ccccc2s1)/c1ccccn1,74.6*,/,24.5,58.2*,37.5,61.3*
O=S(=O)(c1ccc(Cl)cc1)N1CCN(c2ncnc3sccc23)CC1,/,-29.6,9.0,58.1*,-1.1,30.6
Cc1ccc(S(=O)(=O)N2[C@@H](c3ccc(C(C)(C)C)cc3)C(C(=O)O)=CC[C@H]2c2ccc(Cl)c(Cl)c2)cc1,/,-24.6,32.5,63.4*,-19.8,-29.2
Cn1cc(S(=O)(=O)NC[C@H]2O[C@@H](n3cnc4c(N)ncnc43)[C@H](O)[C@@H]2O)cn1,/,4.3,-12.9,17.2,-6.8,/
O=C(OCc1cccc(F)c1)c1cc2ccccc2cc1O,12.7,-14.0,15.1,94.1*,7.1,28.0
COc1ccc2cc3cc(C(=O)NCc4cccs4)oc3nc2c1,-11.5,/,-14.4,13.9,9.3,/
COCCOC(=O)/C(=C\c1cc(C(C)(C)C)c(O)c(C(C)(C)C)c1)C(C)=O,18.2,-26.4,33.0,59.5*,35.7,58.4*
CCCC[C@@H]1C[C@H]1[C@@H](NC(=O)c1ccccc1)c1ccccc1C(F)(F)F,6.8,-14.2,6.5,7.2,6.3,/
Cc1ccc(-c2nc3ccc(Cl)cc3c(=O)n2O)cc1,69.5*,14.6,38.2,62.9*,8.3,55.2*
O=C1/C(=C/c2cccs2)COc2ccccc21,6.0,-5.1,33.3,58.4*,27.8,57.6*
CCOc1ccc(/C=N/NC(=O)c2csc(C)c2C)c(OCC)c1,-5.1,5.3,-13.1,6.0,4.7,/
CC(=O)N1CCN=C1SCc1cccc(C)c1,-2.1,0.5,6.8,-0.6,7.6,/
COCCNC(=O)/C(C#N)=C/c1ccc(C(=O)O)cc1,5.9,28.5,4.1,-6.8,0.3,/
Cc1ccc(S(=O)(=O)NC(=O)c2ccc(F)cc2)c(C)c1,-1.3,-22.6,-5.1,7.6,-1.6,/
Cc1ccc(CN2CCSc3ccc(C(=O)NC4CCCC4)cc32)cc1,9.5,9.8,4.9,-3.1,-1.6,/
SMILES,SKKanGAS inh,PfHsp90 set2,TIM10 inh,tim23-1 inh,tim10-1 inh,tim23-1 conf
Oc1ccc2ccccc2c1/C=N/n1cnnc1,-1.1,/,5.3,10.6,5.2,/
O=C(CN1CCCCC1)Nc1cc(S(=O)(=O)N2CCOCC2)ccc1N1CCCC1,/,0.9,-0.6,-7.0,-15.0,/
CC(C)(C)c1csc(NC(=O)c2cccs2)n1,17.6,29.4,35.8,55.6*,-14.0,34.1
CS(=O)(=O)c1ccc2nc(NC(=O)c3ccco3)sc2c1,2.5,27.2,29.0,54.2*,30.7,52.2*
NC(=O)CC(NC(=O)Cc1ccc(Br)cc1)c1ccc(N2CCC(N3CCCC3)CC2)c([N+](=O)[O-])c1 (stereo unspecified),-1.9,7.7,-2.9,7.3,-7.8,/
CN(NS(=O)(=O)c1ccc(F)cc1)c1ncc(C(F)(F)F)cc1Cl,3.7,-29.1,12.1,9.7,16.1,/
O=C1C=C(c2cccc(Cl)c2O)C[C@@H](c2ccc3c(c2)OCO3)C1,/,-139.3,29.4,66.6*,34.2,54.0*
COc1ccc(C(C[N+](=O)[O-])c2c(C)cc3ccccn23)c(OC)c1 (stereo unspecified),7.3,5.6,22.5,81.7*,35.1,74.7*
COc1ccc(S(=O)(=O)N(C)C[C@H]2Oc3c(NC(=O)NC(C)C)cccc3C(=O)N([C@H](C)CO)C[C@@H]2C)cc1,/,2.1,6.7,-1.0,-14.5,/
COC(=O)c1ccc(NC(=O)CSc2nc(=O)n3cccc(C)c3n2)cc1,-6.5,/,-9.2,71.7*,-14.5,52.8*
O=C(c1cc(Cl)ccc1OCc1ccccc1)N1CCOCC1,-4.9,16.3,12.3,18.7,1.4,/
CCCCC[n+]1cccc2c3ccccc3ccc21,-1.8,-10.0,5.1,6.5,8.1,/
N#Cc1nc(-c2cccc3ccccc23)oc1NCC1CCCO1 (stereo unspecified),0.8,/,33.1,53.9*,29.5,51.6*
O=C(COC(=O)C12CC3CC(CC(Cl)(C3)C1)C2)Nc1ccccc1,/,0.7,12.9,54.2*,0.1,46.0*
O=C(Nc1ccc(F)cc1)c1nc(S(=O)(=O)Cc2ccccc2)ncc1Cl,-5.7,96.4*,3.2,60.8*,30.7,-126.2
CCCOc1cccc(C(=O)N/N=C/c2coc3ccccc3c2=O)c1,/,16.8,4.9,55.5*,18.3,47.2*
CCOC(=O)c1c(N)sn(-c2ccccc2)c1=S,9.0,8.2,-5.1,7.7,2.8,/
O/N=C/c1ccc(OCc2ccccc2)c(Cl)c1,2.5,12.8,-33.0,37.7,-4.0,/
Cc1ccc(Nc2nc(Cl)nc(NC(C)(C)C)n2)cc1,41.1,-16.9,13.6,50.3*,32.5,40.2*
O=c1c2ccccc2nc(-c2ccc([N+](=O)[O-])cc2)n1O,2.3,7.9,29.7,51.6*,37.4,47.2*
C[n+]1c2n(c3ccccc31)N=C(c1ccc(-c3ccccc3)cc1)CS2,38.8,-53.8,7.6,60.0*,-2.7,47.0*
Cc1nnc(NC(=O)c2nc(S(=O)(=O)Cc3ccccc3)ncc2Cl)s1,6.0,20.5,15.7,15.0,14.8,/
Cc1csc(NC(=O)c2cnc3ccccc3n2)n1,-3.1,16.5,21.2,8.0,16.6,/
COc1ccc(S(N)(=O)=O)cc1C(=O)OCC(=O)N1c2ccccc2NC(=O)C1(C)C,/,-0.3,-2.5,94.1*,-14.4,12.8
Cc1ccc(-c2nnc(N3CCN(C(=O)COc4ccccc4)CC3)c3ccccc23)cc1,14.3,-38.2,7.1,23.4,15.0,/
